# Sampled rows, rich in hits. Any-hit rate of the full collection: about 12%.
# G9a block: qHTS Assay for Inhibitors of Histone Lysine Methyltransferase G9a; Histone-lysine N-methyltransferase EHMT2 (Homo sapiens), Q96KQ7; G9a H3K9 monomethylation, AlphaScreen, 2 h; Potency, µM (doses to about 102 µM), for inactives: at the top dose activity, negative = inhibition, most hits filed as inhibitors; hit rate 8.8% among 350,000; AID 504332, 2011; also: % is scaled to controls: 0 for no effect and ±100 for the full control effect; nearly all actives have a fitted effect of over 75% in size
#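 Using a bead-based AlphaScreen, monomethylated H3K9 product from 2 h room-temperature reactions (G9a 20 nM, peptide 500 nM, SAM 20 uM) was detected with 0.5 ug/mL rabbit anti-H3K9me1 antibody.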
# BAZ2B inh: qHTS Assay for Inhibitors of BAZ2B | Bromodomain adjacent to zinc finger domain protein 2B (Homo sapiens), Q9UIF8 | AlphaScreen BAZ2B-H3K14Ac peptide displacement | Potency, µM (top dose mostly 114 µM), for the others: top-dose activity change, negative = inhibition, usual class: inhibitors | hit rate 4.4% among 360,000 | AID 504333, 2011; also: % is scaled to controls: 0 for no effect and ±100 for the full control effect; nearly all actives have a fitted effect of over 60% in size
# Target sequence (Q9UIF8 whole entry, looked up, the tested form may be a part): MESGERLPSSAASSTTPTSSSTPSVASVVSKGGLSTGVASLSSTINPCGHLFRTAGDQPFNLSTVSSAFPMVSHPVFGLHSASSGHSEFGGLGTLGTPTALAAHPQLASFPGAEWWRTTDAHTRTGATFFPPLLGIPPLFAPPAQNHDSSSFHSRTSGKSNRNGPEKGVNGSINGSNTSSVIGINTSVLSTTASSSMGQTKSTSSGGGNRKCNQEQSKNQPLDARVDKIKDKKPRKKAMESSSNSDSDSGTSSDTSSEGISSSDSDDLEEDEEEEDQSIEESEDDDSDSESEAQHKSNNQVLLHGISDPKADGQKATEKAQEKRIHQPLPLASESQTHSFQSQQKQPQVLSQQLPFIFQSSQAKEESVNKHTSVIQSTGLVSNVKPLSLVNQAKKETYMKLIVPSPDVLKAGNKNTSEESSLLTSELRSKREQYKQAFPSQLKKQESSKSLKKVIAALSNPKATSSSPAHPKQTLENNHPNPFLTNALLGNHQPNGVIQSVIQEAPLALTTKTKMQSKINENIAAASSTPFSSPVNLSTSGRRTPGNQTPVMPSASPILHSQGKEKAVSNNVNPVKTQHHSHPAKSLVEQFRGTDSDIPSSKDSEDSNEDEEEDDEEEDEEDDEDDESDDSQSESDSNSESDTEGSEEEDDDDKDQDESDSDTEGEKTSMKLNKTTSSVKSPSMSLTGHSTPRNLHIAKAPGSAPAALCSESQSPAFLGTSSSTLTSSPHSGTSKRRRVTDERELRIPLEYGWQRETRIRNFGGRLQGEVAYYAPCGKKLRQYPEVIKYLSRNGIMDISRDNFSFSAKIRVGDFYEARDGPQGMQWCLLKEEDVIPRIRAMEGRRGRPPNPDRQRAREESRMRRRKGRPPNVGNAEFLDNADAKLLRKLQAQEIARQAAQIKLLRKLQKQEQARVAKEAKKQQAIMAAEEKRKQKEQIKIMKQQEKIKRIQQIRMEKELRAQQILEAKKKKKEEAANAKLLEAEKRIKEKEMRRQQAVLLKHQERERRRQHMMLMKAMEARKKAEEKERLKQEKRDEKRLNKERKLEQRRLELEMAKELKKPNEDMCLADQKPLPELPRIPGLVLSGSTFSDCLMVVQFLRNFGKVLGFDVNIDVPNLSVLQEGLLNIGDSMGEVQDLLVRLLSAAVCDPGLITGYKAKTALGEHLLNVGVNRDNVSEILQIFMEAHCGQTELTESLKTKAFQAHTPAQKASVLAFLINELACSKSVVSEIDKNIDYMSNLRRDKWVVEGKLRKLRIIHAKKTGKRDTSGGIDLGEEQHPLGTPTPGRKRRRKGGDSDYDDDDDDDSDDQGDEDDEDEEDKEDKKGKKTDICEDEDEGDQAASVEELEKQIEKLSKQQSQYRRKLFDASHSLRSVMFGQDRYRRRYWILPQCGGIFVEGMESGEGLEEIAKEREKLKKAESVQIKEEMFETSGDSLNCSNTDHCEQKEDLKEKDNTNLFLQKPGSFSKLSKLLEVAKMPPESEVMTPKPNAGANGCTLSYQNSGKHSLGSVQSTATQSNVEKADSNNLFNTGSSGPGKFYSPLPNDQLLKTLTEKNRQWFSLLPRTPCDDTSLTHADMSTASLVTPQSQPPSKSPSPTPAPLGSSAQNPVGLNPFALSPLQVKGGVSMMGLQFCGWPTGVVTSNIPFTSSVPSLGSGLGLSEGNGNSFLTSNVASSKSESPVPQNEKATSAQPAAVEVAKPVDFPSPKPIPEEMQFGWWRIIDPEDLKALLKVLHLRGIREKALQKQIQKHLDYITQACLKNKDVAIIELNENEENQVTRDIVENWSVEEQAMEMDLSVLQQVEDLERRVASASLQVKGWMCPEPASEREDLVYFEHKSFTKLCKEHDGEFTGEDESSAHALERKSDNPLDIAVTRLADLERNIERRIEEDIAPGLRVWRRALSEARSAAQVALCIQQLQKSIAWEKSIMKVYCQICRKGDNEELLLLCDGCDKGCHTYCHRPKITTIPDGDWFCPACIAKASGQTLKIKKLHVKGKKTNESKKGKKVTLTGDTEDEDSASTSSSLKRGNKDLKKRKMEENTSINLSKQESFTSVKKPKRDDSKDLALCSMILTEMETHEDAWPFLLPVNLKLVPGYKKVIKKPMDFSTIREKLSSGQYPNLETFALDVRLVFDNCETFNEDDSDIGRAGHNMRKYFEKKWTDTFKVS
#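 Protein-peptide AlphaScreen: BAZ2B 50 nM, b-H3K14Ac 50 nM, 1x PBS pH 7.4 + 0.01% Tween-20. Preincubation 30 min RT; cpd 30 min RT (top 110 uM); beads 20 min RT, light-protected.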
# Sfp inh: qHTS Assay for Inhibitors of Bacillus subtilis Sfp phosphopantetheinyl transferase (PPTase) | 4'-phosphopantetheinyl transferase ffp (Bacillus subtilis), Q9F4F7 | Biochemical Sfp PPTase activity, qHTS | Potency, µM, for inactives: largest response in the series, negative = inhibition, actives largely listed as inhibitors | hit rate 3.5% among 310,000 | AID 1490, 2009;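 also: the enzyme is Sfp with the accession as filed and its product quenches rhodamine fluorescence; 0% = enzyme reaction without inhibitor and -100% = no enzyme wells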
#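 Buffer: 50 mM Hepes-Na pH 7.6, 10 mM MgCl2, 0.01% Nonidet P-40, 0.01% BSA. Enzyme 15 nM, pre-exposed to compound 15 min; substrates then added and fluorescence change tracked over 30 min.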
# JMJD2A Tudor inh: qHTS Assay for Inhibitors of JMJD2A-Tudor Domain; Lysine-specific demethylase 4A (Homo sapiens), O75164; AlphaScreen JMJD2A-Tudor / H3K4me3 peptide binding; Potency, µM (doses to about 114 µM), for the others: top-dose activity change, negative = inhibition, actives largely listed as inhibitors; hit rate 4.4% among 390,000; also: % is scaled to controls: 0 for no effect and ±100 for the full control effect; nearly all actives have a fitted effect of over 50% in size
# HP1b binding inh: HTS for Inhibitors of HP1-beta Chromodomain Interactions with Methylated Histone Tails; Chromobox protein homolog 1 (Homo sapiens), P83916; AlphaScreen HP1-beta / biotin-H3K9me3 peptide binding; Potency, µM (titrated, usually from 114 µM), for the others: at the highest dose activity change, negative = inhibition, usual class: inhibitors; hit rate 0.56% among 390,000; AID 540317, 2011; also: nearly all actives have a fitted effect of over 70% in size
#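 HP1-beta protein (50 nM final) preincubated 30 min at room temperature with biotinylated H3(1-18)K9me3 peptide (50 nM) in PBS pH 7.4, 0.01% Tween-20, then compound added for 30 min. AlphaScreen streptavidin donor/nickel chelate acceptor beads (10 ug/mL final), 30 min dark, luminescence read.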
# * marks the source's active call; other numbers are inactive results; ? = inconclusive; . = no result shown; ! = not confirmed by another sample; [ ] = dose if it differs, or a comment. Calls follow the shape of the dose curve; as a rule, active = well fitted curve in the direction sought with a large enough effect; inconclusive = small, poorly fitted or top-dose-only effect, or another doubt; inactive = no such curve, though single readings can be large; an effect the other way counts as inactive or inconclusive. Potency is read from the fitted curve at half-maximal effect.
SMILES,G9a block,BAZ2B inh,Sfp inh,JMJD2A Tudor inh,HP1b binding inh
Cc1cc(=O)oc2cc(OCC(=O)Nc3nnc(CC(C)C)s3)ccc12,-2%[12.7 µM],0%,1%,-19%,44%
CCOC(=O)c1cc(-c2ccc(/C=C3/C(=O)NC(=O)C(C#N)=C3C)o2)ccc1Cl,35µM*,50µM*,50µM*,56µM*,40µM*
O=C(Nc1nnc(SCCC2OCCO2)s1)C1CC(=O)N(c2ccc(F)cc2)C1 (stereo not given),40µM*,?,-30%,-21%,27%
CCCOc1ccccc1C1Oc2nc(SC)nnc2-c2ccccc2N1C(C)=O (stereo not given),-2%[59 µM],-19%,.,-26%,17%
Cc1cccc(-n2c(-c3ccoc3C)n[nH]c2=S)c1,6.3µM*,-11%,?,8.9µM*,-17%
CCN(CC)C(=O)CSc1nnc(-c2ccco2)n1Cc1ccco1,40µM*,-10%,-4%,-19%,24%
CC(C)C[C@@H](CNCC(=O)[C@H](Cc1c[nH]c2ccccc12)NC(=O)c1[nH]cnc1C(=O)N[C@@H](C)CN)NC(=O)c1nc[nH]c1C(=O)N[C@@H](C)C(=O)O,.,.,.,50µM*,27%
CCOc1ccc(CNC(=O)c2ccc3nc(CC)c(CC)nc3c2)cc1,9%[59 µM],3%,.,-10%,45%
COc1cc(/C=C/C(=O)CC(=O)/C=C/c2ccc(O)c(OC)c2)ccc1O,54%[59 µM],40µM*,45µM*!,?,-15%
COc1ccc(Cn2ccc3nc(C)c(C(=O)Nc4cc(C)cc(C)c4)cc3c2=O)cc1,11%[59 µM],-11%,.,-7%,23%
CC(=O)OCCNc1cc(SCc2ccco2)c2nonc2c1[N+](=O)[O-],45µM*,?,45µM*,50µM*,-39%
NC(=S)N/N=C/c1ccc(/C=N/NC(N)=S)cc1,.,2%,-3%,-4%,67%
CC(C)c1ccccc1NC(=O)CCCC(=O)O,11%[59 µM],-2%,6%,-7%,18%
O=C(CSc1ccc2c(c1)OCCO2)Nc1ncccc1O,5%[0.501 µM],?,.,50µM*,37%
Nn1c(SCC(=O)Nc2ccc3c(c2)OCCO3)nnc(CCC(=O)O)c1=O,3%,-2%,6%,20µM*,5%
CNc1ccc(Br)cc(C(=O)/C=C/c2ccc(Cl)cc2Cl)c1=O,35µM*,?,14µM*,56µM*,?
Cc1cccc(CNC(=O)c2ccc3nc(-c4ccccc4)c(-c4ccccc4)nc3c2)c1,5%[59 µM],-1%,.,-14%,11%
Cc1cccc(Nc2ccc([N+](=O)[O-])cc2C(=O)O)c1,1.4µM*,50µM*,5%,?,0%
O=C(Cc1ccc(Cl)cc1)Nc1nnc2n1CCS2,?,56µM*,.,?,13%[57 µM]
CC(=O)Nc1ccc(C)c(NC(=S)Nc2ccc(F)cc2)c1,.,-7%,-9%,6%,49%
CCN(CC)S(=O)(=O)c1ccc(C(=O)/C=C/c2ccc(-c3ccc([N+](=O)[O-])cc3)o2)cc1,?,-26%,79µM*,-6%,27%
Fc1ccc(NC(=S)NCc2cccnc2)cc1,10%,-21%,-3%,-8%,39%
COc1ccc(C2C(Oc3ccccc3)C(=O)N2c2cc(C)ccc2C)cc1OC (stereo not given),.,1%,4%,-6%,35%
COc1ccc2cc(C3CC(c4ccco4)=NN3S(C)(=O)=O)c(Cl)nc2c1 (stereo not given),.,?,50µM*,-22%,?
Cc1cc(NC(=O)c2oc3c(c2C)-c2[nH]ncc2CC3)ccc1Br,?,-13%,.,-14%,33%
SMILES,G9a block,BAZ2B inh,Sfp inh,JMJD2A Tudor inh,HP1b binding inh
CN(C)C(=O)c1cccn1-c1ncc(C(F)(F)F)cc1Cl,11%,-2%,13%,-18%,36%
CCCCc1nc2c(c3c1C[C@H](C)OC3)CN(C(=O)C1CC1)CC2,.,.,7%,.,.
COc1ccc(Cn2c(CNS(=O)(=O)c3ccc4c(c3)CCCC4)nc3cccnc32)cc1,5%[59 µM],-12%,.,-20%,27%[57 µM]
O=C(c1ccccc1N(Cc1ccccc1)S(=O)(=O)c1ccccc1)N1CCOCC1,37%,23%,6%,-13%,23%
CC(C)CCN1C(=O)c2ccc(C(=O)Nc3ccc(Br)cc3C(=O)O)cc2C1=O,.,45µM*,-7%,56µM*,4%
O=C(O)c1ccccc1-c1nnc2c(Cl)cc(C(F)(F)F)cn12,?,-5%,-6%,-2%,19%
Cc1ccc(CNC(=O)C2CCCCN2S(=O)(=O)c2ccc(F)cc2)cc1 (stereo not given),-10%[59 µM],3%,.,6%,17%
Cc1ccc(NC(=S)NNC(=S)NC2CCCCC2)cc1,?,-14%,40µM*,?,-14%
COc1cc(-c2nnc(SCC(=O)N3CCCc4ccccc43)o2)cc(OC)c1OC,10%[59 µM],-17%,.,-14%,11%
COc1ccc(Nc2c3c(nc4ccc(NC(=O)c5cc(Cl)ccc5OC)cc24)CCCC3)cc1OC,?,-26%,.,?,-22%
CCOc1ccccc1NC(=O)c1cccc2ccccc12,67%,12%,-4%,75%,96%
N#CCC(=O)N1CCN(C(c2ccccc2)c2ccccc2)CC1,.,.,.,0%,43%
CN1CCCN=C1/C=C\c1cccs1,5%[21.5 µM],.,28%,.,.
COc1ccc(Nc2nc(N3CCCC3)nc(N3CCOCC3)n2)cc1,.,.,.,?,4%
O=C(c1ccco1)N1CCN(c2ccc(Cl)cc2)CC1,18%[12.7 µM],-3%,8%,-22%,4%
CSCCC(NC(=O)/C(=C/c1ccco1)NC(=O)c1ccco1)C(=O)O (stereo not given),.,.,.,40µM*,16%
COc1ccc2c(=O)c3c(=O)n(Cc4ccco4)c(C(C)C)nc3oc2c1,?,7%,?,-12%,22%
COc1ccc(CC(=O)NC(C)c2nnc(SCC(=O)c3ccc(Br)cc3)n2C)cc1 (stereo not given),40µM*,-25%,?,-11%,10%

# Screening data (PubChem BioAssay)
